gsp agonist = qHTS for Agonist of gsp, the Etiologic Mutation Responsible for Fibrous Dysplasia/McCune-Albright Syndrome: qHTS; gsp mutant cells, cAMP HTRF, 30 min; Potency, µM (doses to about 76.9 µM), for the others: top-dose activation (cAMP increase), most hits filed as activators; 0.13% of 340,000 active; AID 624287, 2012; active = well fitted activation curve with a large enough effect; inconclusive = small, poorly fitted or top-dose-only effect, or another doubt; inactive = no such curve, though single readings can be large or run the other way; cell line not stated here;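 note: phosphodiesterase inhibitor Ro 20-1724 added with compounds to block cAMP breakdown; potency is the fitted concentration of half-maximal effect; nearly all actives have a fitted effect of over 60% in size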
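Cells in DMEM/10% FBS with G418 were pretreated with compounds in DMSO plus […] (300 uM stock) for 30 min at 37C. cAMP was measured by HTRF (cAMP-d2 plus anti-cAMP antibody-K) after 30 min at room temperature.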
MmCpn inh = Inhibitors of TCP-1 ring complex (TRiC) of Methanococcus maripaludis (MmCpn): qHTS | Chaperonin Mm-Cpn (Methanococcus maripaludis) | purified Mm-Cpn ATPase, ADP Transcreener TR-FRET | Potency, µM (highest dose often 76.9 µM), inactives show at the top dose activity, negative = inhibition, hits mostly inhibitors | 0.031% of 330,000 active; note: potency is the fitted concentration of half-maximal effect; % is set by controls: 0 for no effect and ±100 for the full control effect; nearly all actives have a fitted effect of over 80% in size
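ATPase read-out: TR-FRET ADP immunoassay (anti-ADP Eu cryptate vs ADP-d2), ex 320 nm, em 590/665 nm; signal drops as ADP forms. Enzyme 25 nM, ATP 10 uM, 30 min at 37°C after 10 min compound preincubation.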
gsp antag = qHTS for Antagonists of gsp, the Etiologic Mutation Responsible for Fibrous Dysplasia/McCune-Albright Syndrome: qHTS. Potency, µM (doses to about 76.9 µM), inactives show at the top dose activity change, negative = inhibition, actives largely listed as inhibitors. gsp-mutant cells, cAMP HTRF, 30 min. 0.4% of 340,000 active. AID 624288, 2012; calls by dose curve; cell line not stated here;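 note: intracellular cAMP measured with PDE inhibitor Ro 20-1724 present during compound exposure; potency is the fitted concentration of half-maximal effect; % is set by controls: 0 for no effect and ±100 for the full control effect; nearly all actives have a fitted effect of over 65% in size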
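Cells in G418 medium, seeded 16-24 h, 37C; buffer exchange to DPBS + 1 mM CaCl2, 0.5 mM MgCl2, 0.05% BSA; cpds in DMSO + […] (300 uM stock), 30 min 37C; HTRF cAMP detection.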
CCT chaperon mod = High-Throughput Screening for Modulators of Cytosolic Chaperonin Activity; purified chaperonin ATPase assay, HTRF ADP detection, 30 min; activity change, % (no concentration beside the values), hits read low; 0.3% of 360,000 active; in the data active = activity change below about -30%; note: % is set by controls: 0 for no effect and ±100 for the full control effect
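ATPase activity: ADP formed was measured by HTRF Transcreener (665/615 nm ratio) after 30 min at 37 deg C with 10 uM ATP. Compounds screened at one 76 uM concentration against 40 or 20 nM TRiC in Tris pH 7.4/KCl/MgCl2/DTT buffer.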
RXFP1 antag = qHTS Assay for Antagonists of the Relaxin Receptor RXFP1; HEK293-RXFP1, relaxin-stimulated cAMP HTRF, 30 min; hits give low values; 0.59% of 350,000 active; activity change, negative = inhibition, % at 57.5 µM; Relaxin receptor 1 (Homo sapiens), Q9HBX9;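 active = activity change of -60% or lower, but not beyond a set lower limit; inconclusive = change between -60% and -40%, or beyond the set limit; inactive = change above -40%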; note: % is set by controls: 0 for no effect and ±100 for the full control effect
Target sequence (Q9HBX9 whole entry, looked up): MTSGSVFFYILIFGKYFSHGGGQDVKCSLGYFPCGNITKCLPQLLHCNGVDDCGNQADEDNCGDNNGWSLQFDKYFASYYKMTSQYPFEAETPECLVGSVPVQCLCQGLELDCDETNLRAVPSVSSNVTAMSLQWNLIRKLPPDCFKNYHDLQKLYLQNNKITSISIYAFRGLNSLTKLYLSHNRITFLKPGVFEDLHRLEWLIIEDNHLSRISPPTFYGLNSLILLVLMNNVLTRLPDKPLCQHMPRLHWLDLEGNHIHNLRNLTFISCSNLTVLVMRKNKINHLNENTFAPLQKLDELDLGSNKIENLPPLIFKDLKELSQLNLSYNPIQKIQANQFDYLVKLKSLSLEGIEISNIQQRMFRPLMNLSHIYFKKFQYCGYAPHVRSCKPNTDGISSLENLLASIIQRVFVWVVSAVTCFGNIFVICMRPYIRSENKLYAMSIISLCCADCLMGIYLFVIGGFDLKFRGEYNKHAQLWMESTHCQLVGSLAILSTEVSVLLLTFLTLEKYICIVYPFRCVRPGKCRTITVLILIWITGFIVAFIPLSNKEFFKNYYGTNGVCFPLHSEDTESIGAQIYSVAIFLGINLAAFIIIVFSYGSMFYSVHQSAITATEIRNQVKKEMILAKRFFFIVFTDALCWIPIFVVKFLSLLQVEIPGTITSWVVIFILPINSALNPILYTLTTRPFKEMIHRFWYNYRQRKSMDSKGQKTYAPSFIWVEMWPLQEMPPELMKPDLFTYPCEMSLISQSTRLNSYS
RXFP1 ag = qHTS Assay for Agonists of the Relaxin Receptor RXFP1; Relaxin receptor 1 (Homo sapiens), Q9HBX9; HEK293T-RXFP1 cAMP TR-FRET, 30 min; response scale: percent of porcine relaxin response, buffer zero; Potency, µM (series often up to 57.5 µM), for the others: at the top dose activation, actives largely listed as activators; 0.3% of 370,000 active; AID 2676, 2010; note: potency is the fitted concentration of half-maximal effect; % is set by controls: 0 for no effect and ±100 for the full control effect; nearly all actives have a fitted effect of over 60% in size
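Agonist response is measured as cAMP accumulation in an RXFP1-transfected HEK293T line under PDE4 inhibition. Values are scaled between buffer-only and 29 nM porcine relaxin, and EC50s come from standard Hill equation fits.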
* = called active by the depositor; [ ] = dose if it differs, or a comment. Most compounds without a hit are left out; they make up all but 1.2% or so of the library. Unless noted, calls come from the whole dose curve; as a rule, active = well fitted curve in the direction sought with a large enough effect; inconclusive = small, poorly fitted or top-dose-only effect, or another doubt; inactive = no such curve, though single readings can be large; an effect the other way counts as inactive or inconclusive.

`O=C(Nc1nc2ccccc2[nH]1)C12CC3CC(CC(C3)C1)C2` gave gsp agonist 0%, MmCpn inh -1%, gsp antag -23%, CCT chaperon mod 0, RXFP1 antag -14 and RXFP1 ag -2%.
Screening Cc1ccccc1NC(=O)c1c(C)[nH]c(=S)c(C#N)c1-c1ccc(Cl)cc1 returned gsp agonist -1%[15.4 µM], MmCpn inh -14%, gsp antag 1%, CCT chaperon mod -3, RXFP1 antag -18 and RXFP1 ag 8%.
Cc1cc(C)cc(C(=O)NC(=S)Nc2ccc(Cc3ccncc3)cc2)c1 was read as gsp agonist -3%, MmCpn inh -1%, gsp antag -1%, CCT chaperon mod 0, RXFP1 antag 6 and RXFP1 ag 1%.
`Cc1cccc(N2C(=O)N(CC(=O)C(C)(C)C)c3ccccc3S2(=O)=O)c1C` gave RXFP1 ag -1%.
`Cc1cccc(Cn2cc(C(=O)c3ccccc3)c(=O)c3cc4c(cc32)OCO4)c1` gave RXFP1 antag -31 and RXFP1 ag 0%.
`O=C(NC1CC1)c1cccc(NC(=O)c2cc(S(=O)(=O)N3CCOCC3)ccc2Cl)c1` gave gsp agonist 10%[15.4 µM], MmCpn inh -1%, gsp antag 8%, CCT chaperon mod -32*, RXFP1 antag -3 and RXFP1 ag -2%.
Screening Cc1cc(C[n+]2ccsc2N)c2ncccc2c1 returned gsp agonist 19%, MmCpn inh 40µM*, gsp antag 6%, CCT chaperon mod 2, RXFP1 antag -5 and RXFP1 ag 1%.
For COc1ccc(NC(=O)CCNS(=O)(=O)c2cccc3nsnc23)cc1Cl the results were RXFP1 ag 1%.
`CSc1cccc(NC(=O)C2CCCN(S(=O)(=O)c3ccc4c(c3)CCCN4C(C)=O)C2)c1` (stereo not given) gave RXFP1 antag -24 and RXFP1 ag 0%.
`O=C(CSc1n[nH]c(-c2cccnc2)n1)Nc1cccc(Cl)c1` gave gsp agonist -31%, MmCpn inh 1%, gsp antag -14%, CCT chaperon mod -2, RXFP1 antag -8 and RXFP1 ag 3%.
COc1ccc(C(CCNC(C)c2ccccc2)c2ccc(F)cc2)cc1 (stereo not given) was read as gsp agonist 0%, MmCpn inh -3%, gsp antag 3%, CCT chaperon mod -3, RXFP1 antag -66* and RXFP1 ag -2%.
O=C1Cc2ccccc2N1c1ccccc1 was read as gsp agonist -31%, MmCpn inh 0%, gsp antag -13%, CCT chaperon mod 0, RXFP1 antag -2 and RXFP1 ag 0%.
Screening COCCNC(=S)N(CCCN(C)C)Cc1cc2cc3c(cc2[nH]c1=O)OCCO3 returned gsp agonist inconclusive, MmCpn inh -1%, gsp antag 50µM*, CCT chaperon mod -1, RXFP1 antag -1 and RXFP1 ag 0%.
`CN(c1ccc(F)cc1)S(=O)(=O)c1ccc(Cl)c(C(=O)OCC(=O)NCc2ccco2)c1` gave gsp agonist -8%, MmCpn inh -2%, gsp antag -20%, CCT chaperon mod -31*, RXFP1 antag 1 and RXFP1 ag 1%.
Screening CCN(CC)C(=O)c1[nH]cnc1C(=O)N[C@@H](CCCCNC(=O)OC(C)(C)C)C(=O)OC(C)(C)C returned gsp agonist -6%, gsp antag 11%, CCT chaperon mod -31* and RXFP1 ag 0%.
For CCc1nnc(N/N=C/c2cccs2)n1N the results were gsp agonist -19%, MmCpn inh 0%, gsp antag 6%, CCT chaperon mod -43*, RXFP1 antag 6 and RXFP1 ag 4%.
Fc1ccc(C(NCCc2ccccc2)c2nnc(-c3ccccc3Cl)o2)cc1 (stereo not given) was read as RXFP1 antag -7 and RXFP1 ag 3%.
`COc1ccc(C(C)NC(=O)CN(c2cc(OC)ccc2OC)S(=O)(=O)c2ccccc2)cc1` (stereo not given) gave RXFP1 ag 3%.
Cc1cccc(CCNC(=O)COc2cc(=O)n(C)c3ccccc23)c1 was read as gsp agonist 0%[15.4 µM], MmCpn inh 1%, gsp antag 32µM*, CCT chaperon mod -26, RXFP1 antag -18 and RXFP1 ag 0%.
Screening Nc1nc2ccccc2n1Cc1ccc(F)cc1 returned RXFP1 antag -7.
Screening CC(C)(C)C(=O)OCCNc1nc(-c2ccccc2)nc2ccccc12 returned gsp agonist inconclusive, MmCpn inh 1%, gsp antag 50µM*, CCT chaperon mod -1, RXFP1 antag inconclusive and RXFP1 ag 0%.
`Oc1cccc2[nH]ccc12` gave RXFP1 antag -8.
Cc1ccc(Cl)cc1N1CCN(C(=O)c2ccc(C)c(-n3c(C)nc4cccnc43)c2)CC1 was read as RXFP1 antag -64* and RXFP1 ag -1%.
`Cc1ccc(OCC(=O)N/N=C/C=C/c2ccco2)c(Br)c1` gave gsp agonist -17%, MmCpn inh -1%, gsp antag -1%, CCT chaperon mod 1, RXFP1 antag -76* and RXFP1 ag 0%.
`Cc1sc(NC(=S)NC(=O)c2ccco2)c(C(N)=O)c1C` gave gsp agonist -2%[15.4 µM], MmCpn inh -1%, gsp antag -19%, CCT chaperon mod -1, RXFP1 antag -3 and RXFP1 ag -2%.
`Cc1cccc(Nc2nc(N)c([N+](=O)[O-])c(N3CCC(C)CC3)n2)c1` gave gsp agonist 28%[15.4 µM], MmCpn inh 0%, gsp antag -8%, CCT chaperon mod -4, RXFP1 antag -69* and RXFP1 ag 1%.
Screening COc1cc(NC(=O)CCc2nnc3ccc(N4CCN(c5cccc(OC)c5)CC4)nn23)cc(OC)c1 returned gsp agonist inconclusive, MmCpn inh 1%, gsp antag 10%, CCT chaperon mod 0, RXFP1 antag 4 and RXFP1 ag 16µM*.

Compound activity as filed in PubChem BioAssay.
